High-throughput results deposited in PubChem BioAssay by National Center for Advancing Translational Sciences (NCATS).
In the library only some 19% were active in any assay of this set; here they are far more common.
IL-1B inflam inh: inhibitors of inflammasome signaling (IL-1 beta secretion) | THP-1 LPS/ATP IL-1B secretion, AlphaLISA, 16 h; active compounds read low | activity change, % at 57.5 µM | 360,000 compounds, 4.7% hits; in the data active = activity change below about -50%; inconclusive = mostly about -30% to -49%; note: % is set by controls: 0 for no effect and ±100 for the full control effect
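Secreted IL-1B measured by AlphaLISA bead assay after 16 h compound exposure of THP-1 cells; compounds (final up to 57.5 uM) added 1 h before LPS (250 ng/mL) and ATP (1.25 mM) stimulation; lower signal means less secretion.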
TDP1 cell noCPT: qHTS for Inhibitors of human tyrosyl-DNA phosphodiesterase 1 (TDP1): qHTS in cells in absence of CPT; 420,000 compounds, 15% hits; Potency, µM (series often up to 46.2 µM), for the others: at the highest dose activity change, negative = growth inhibition, usual class: inhibitors; DT40 Tdp1-/- hTDP1 cells, no CPT, ATP luminescence, 48 h; note: potency is the fitted concentration of half-maximal effect; % is set by controls: 0 for no effect and ±100 for the full control effect; nearly all actives have a fitted effect of over 55% in size
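No-CPT arm: Tdp1-/-;hTDP1 DT40 cells (400/well) plus compounds, incubated ≥48 hr at 37 °C. Readout CellTiter-Glo luminescence.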
SW480 rerep: inducers of DNA re-replication in SW480 colon cancer cells; SW480 DNA re-replication, Hoechst DNA content imaging, 48 h; Potency, µM (series often up to 46.1 µM), for the others: top-dose re-replication activation, hits mostly activators; 340,000 compounds, 1.8% hits; note: potency is the fitted concentration of half-maximal effect; % of control where 0% means no effect; nearly all actives have a fitted effect of over 55% in size
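DNA re-replication was detected as more nuclei of elevated Hoechst intensity after 48 hr exposure to compound (23 nL pinned per well of 250 cells).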
MCF10A rerep: DNA re-replication induction in MCF 10a cells. MCF 10A DNA re-replication, Hoechst nuclear intensity, 48 h. 350,000 compounds, 2.9% hits. Potency, µM (doses to about 46.1 µM), for the others: at the highest dose activity, positive = re-replication, hits mostly activators; note: potency is the fitted concentration of half-maximal effect; % of control where 0% means no effect; nearly all actives have a fitted effect of over 50% in size
DT40 TDP1 CPT: growth inhibition of DT40 Tdp1-/-;hTDP1 cells with camptothecin (screen for TDP1 inhibitors). chicken DT40 Tdp1-/-;hTDP1 cells + 20 nM CPT, ATP luminescence, 48 h. Potency, µM (top dose mostly 46.2 µM), for the others: at the highest dose activity change, negative = growth inhibition, usual class: inhibitors. 420,000 compounds, 12% hits; note: potency is the fitted concentration of half-maximal effect; % is set by controls: 0 for no effect and ±100 for the full control effect; nearly all actives have a fitted effect of over 55% in size
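Chicken DT40 Tdp1-/- cells stably complemented with human TDP1 were seeded at 400 cells/well in medium containing 20 nM camptothecin, exposed to pin-transferred compounds, and grown at 37 °C for at least 48 hr. Viability was read as ATP luminescence.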
Chronic BCR inh: blocks chronic active B-cell receptor signaling; ABC-DLBCL IkBa-CBG/CBR reporter, luminescence ratio, 4 h; Potency, µM (highest dose often 46.1 µM), without a hit: top-dose activity change, negative = inhibition, actives largely listed as inhibitors; 340,000 compounds, 0.05% hits; active = well fitted inhibition curve with a large enough effect in the signal ratio, with a control signal flat, not every such curve was filed as active; inconclusive = small, poorly fitted or top-dose-only effect, or effect the other way, or a change in a side signal; the % refers to the signal ratio;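 note: potency is the fitted concentration of half-maximal effect; plate controls were basal doxycycline-induced cells for no effect and cells given 10 µM MG132 for full effect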
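Cell line TMD8 (human ABC DLBCL), stably expressing tet-inducible CBG68-IkBa fusion and CBR; IMDM/0.5% FBS; cpd up to 46 uM; dox induction, 4 h, 37C/5% CO2; dual luminescence; green/red ratio; MG132 control.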
Active calls of the source: *. Unless noted, calls come from the whole dose curve; as a rule, active = well fitted curve in the direction sought with a large enough effect; inconclusive = small, poorly fitted or top-dose-only effect, or another doubt; inactive = no such curve, though single readings can be large; an effect the other way counts as inactive or inconclusive.

`Cc1ccc(C(=O)C[n+]2cc(-c3ccc(C)cc3)n3c2CCCCC3)cc1` gave IL-1B inflam inh -96.0*, TDP1 cell noCPT 0.146µM*, SW480 rerep 11.2%, MCF10A rerep inconclusive, DT40 TDP1 CPT 0.206µM* and Chronic BCR inh inconclusive.
For COCCCNC(=O)CC1C[C@H](C(=O)N2CCCCC2)[C@@]2(C)c3[nH]c4ccc(OC)cc4c3CCN2C1=O (stereo not given in full) the results were IL-1B inflam inh 4.0, TDP1 cell noCPT -5.0%, SW480 rerep -17.7%, MCF10A rerep 0.9%, DT40 TDP1 CPT 0.5% and Chronic BCR inh -10.3%.
`Cc1ccccc1OCC(=O)NCC(=O)OCc1ccc(Br)cc1` gave IL-1B inflam inh -4.9, TDP1 cell noCPT -2.2%, SW480 rerep 0.2%, MCF10A rerep 0.4%, DT40 TDP1 CPT inconclusive and Chronic BCR inh -2.9%.
COc1ccc(NC(=S)NC2CCCCC2)c(OC)c1 was read as IL-1B inflam inh -7.5, TDP1 cell noCPT inconclusive, SW480 rerep 1.1%, MCF10A rerep 7.9%, DT40 TDP1 CPT -6.1% and Chronic BCR inh inconclusive.
For O=C(/C=C\Nc1ccccc1Br)c1ccc2c(c1)OCO2 the results were IL-1B inflam inh -14.5, TDP1 cell noCPT inconclusive, SW480 rerep 0.1%, MCF10A rerep 28.1%, DT40 TDP1 CPT -26.3% and Chronic BCR inh inconclusive.
`CC1(C)NC(=O)N(c2ccc([N+](=O)[O-])c(C(F)(F)F)c2)C1=O` gave IL-1B inflam inh 6.0, TDP1 cell noCPT 4.61µM*, SW480 rerep -5.9%, MCF10A rerep -2.0%, DT40 TDP1 CPT 18.8µM* and Chronic BCR inh -5.5%.
Screening CC1CCCN(C(=O)COC(=O)C2=COCCO2)C1 (stereo not given) returned IL-1B inflam inh 20.9, TDP1 cell noCPT 1.6%, SW480 rerep -4.0%, MCF10A rerep -1.7%, DT40 TDP1 CPT -24.4% and Chronic BCR inh -0.7%.
Screening C=CCC1(C)C(=O)N(c2ccccc2)c2ccccc21 (stereo not given) returned IL-1B inflam inh 4.1, TDP1 cell noCPT -4.4%, SW480 rerep -698.1%, MCF10A rerep -1.1%, DT40 TDP1 CPT -0.3% and Chronic BCR inh 4.3%.
For Cc1cccc2cc(/C=C3\N=C(c4ccccc4)OC3=O)c(N3CCOCC3)nc12 the results were IL-1B inflam inh 14.0, TDP1 cell noCPT 23.1µM*, SW480 rerep -0.5%, MCF10A rerep 2.5%, DT40 TDP1 CPT inconclusive and Chronic BCR inh -1.3%.
Screening CCC(=O)Nc1cccc(NC(=S)NC(=O)c2ccc(Cl)cc2Cl)c1 returned IL-1B inflam inh -22.2, TDP1 cell noCPT inconclusive, SW480 rerep -3.3%, MCF10A rerep 14.8%, DT40 TDP1 CPT inconclusive and Chronic BCR inh inconclusive.
COc1cccc(/C=C/C(=O)c2ccc3c(c2)OCO3)c1OC was read as IL-1B inflam inh -19.7, TDP1 cell noCPT 18.4µM*, SW480 rerep inconclusive, MCF10A rerep inconclusive, DT40 TDP1 CPT inconclusive and Chronic BCR inh inconclusive.
Cc1cc(C)cc(C(=O)NC(=S)Nc2ccc(-c3cc4ccccc4oc3=O)cc2)c1 was read as IL-1B inflam inh 0.0, TDP1 cell noCPT inconclusive, SW480 rerep 8.9%, MCF10A rerep 9.0%, DT40 TDP1 CPT inconclusive and Chronic BCR inh -19.4%.
Cc1cc(C(=O)N/N=C/c2ccc3c(c2)OCO3)c2ccccc2n1 was read as IL-1B inflam inh 99.2, TDP1 cell noCPT 2.06µM*, SW480 rerep 10.3µM*, MCF10A rerep inconclusive, DT40 TDP1 CPT 2.31µM* and Chronic BCR inh inconclusive.
Screening Cn1ncc2c(N3CCN(c4ccc(Cl)c(Cl)c4)CC3)ncnc21 returned IL-1B inflam inh -60.1*, TDP1 cell noCPT 7.31µM*, SW480 rerep -3.5%, MCF10A rerep 10.9%, DT40 TDP1 CPT 10.3µM* and Chronic BCR inh -0.9%.
`COc1cc(C2OC(=O)C3C(c4ccc(OC(C)=O)c(OC)c4)OC(=O)C23)ccc1OC(C)=O` (stereo not given) gave IL-1B inflam inh 11.4, TDP1 cell noCPT -1.6%, SW480 rerep 0.6%, MCF10A rerep inconclusive and DT40 TDP1 CPT 13.4%.
COc1ccc(CCn2c(=N)c(C(=O)NC3CCCCC3)cc3c(=O)n4ccccc4nc32)cc1 was read as IL-1B inflam inh -12.7, TDP1 cell noCPT 4.11µM*, SW480 rerep inconclusive, MCF10A rerep inconclusive, DT40 TDP1 CPT 6.51µM* and Chronic BCR inh inconclusive.
Screening C#CCNC(=O)C[C@@H]1C[C@@]2(C(=O)OCC)CCCC=C2N(CCC2=CCCCC2)C1=O returned IL-1B inflam inh 28.1, TDP1 cell noCPT 14.6µM* and DT40 TDP1 CPT 13µM*.
For CCOC(=O)c1c(-c2ccc(C)o2)csc1NC(=S)NC(=O)c1ccccc1Br the results were IL-1B inflam inh -0.5, TDP1 cell noCPT inconclusive, SW480 rerep inconclusive, MCF10A rerep inconclusive, DT40 TDP1 CPT 16.4µM* and Chronic BCR inh 18.1%.
`O=C(CN1C(=O)COc2ccc(Cl)cc21)NC1CC1` gave IL-1B inflam inh -6.6, TDP1 cell noCPT 14.8%, SW480 rerep -17.3%, MCF10A rerep -2.0%, DT40 TDP1 CPT 8.6% and Chronic BCR inh 2.7%.
`Cc1cccc(N2C(=O)c3ccc(C(=O)Nc4ccccn4)cc3C2=O)c1` gave IL-1B inflam inh 15.8, TDP1 cell noCPT 6.5%, SW480 rerep -27.0%, MCF10A rerep 21.9%, DT40 TDP1 CPT 17.6% and Chronic BCR inh -0.4%.
For CC(C)CCCC(C)C1CC(=O)C2=C3CCC4CC(O)CCC4(C)C3CCC21C (stereo not given) the results were SW480 rerep 1.6% and MCF10A rerep inconclusive.
CC(=O)N[C@H](CC(C)C)C(=O)O was read as SW480 rerep -2.7% and MCF10A rerep 3.0%.
For CCn1c(SCc2ccccc2C)nc(=O)c2c(C(=O)OC)cc(C3CC3)nc21 the results were TDP1 cell noCPT 14.6µM* and DT40 TDP1 CPT 11.6µM*.
Screening COc1ccccc1N1CCN(c2ncc(C(=O)N3CCN(c4cccc(Cl)c4)CC3)c3ccccc23)CC1 returned IL-1B inflam inh 11.6, TDP1 cell noCPT 2.59µM*, SW480 rerep inconclusive, MCF10A rerep 16.0%, DT40 TDP1 CPT 2.59µM* and Chronic BCR inh 9.8%.
